The structures appear in SMILES notation. Calls of active or inactive are those of the source.

For assay [1], the system named is Plasmodium falciparum Sir2 (PF13_0152, Sir2A). The experiment in a line: Plasmodium falciparum Sir2A binding compounds – biochemical, small-molecule microarray, 635 nm fluorescence, primary screen (AID 1098).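 Note: score merges spot fluorescence intensity with its signal-to-noise ratio.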 The following applies: fluorescence 635 nm, higher = more signal.
A short description of assay [2]: probe aDKK1 binding to arrayed compounds – biochemical, biotinylated probe, 635/667 nm fluorescence, primary screen (AID 1099).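 Note: score merges 667nm spot fluorescence with signal to noise across triplicate slides; reference of the scale not given here.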 The following applies: small-molecule microarray, higher = more signal.
Assay [3] can be described thus: probe aCHRDL2 binding to arrayed compounds – biochemical, biotinylated probe, 635/667 nm fluorescence, primary screen (AID 1100). To be noted: small-molecule microarray, higher = more signal.
Assay [4] is described as follows: change in splice reporter luminescence, either direction, cell-based, HEK293, spliceosome inhibition project, primary screen (AID 1101).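 Note: HEK293 cells carrying a splicing-competent luciferase reporter gene; test concentration not given here.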 To be noted: HEK293 splicing luciferase reporter, 24 h, higher = more signal, called active from +8 up or from −8 down. A general note: A reporter such as luciferase makes a cellular process visible.
Assay [5] concerns the target Fibroblast growth factor 10 (Homo sapiens) (UniProt O15520). Kind of assay: compounds binding fibroblast growth factor 10 – biochemical, small-molecule microarray, 635 nm fluorescence, primary screen (AID 1102). The following applies: FGF10 binding, fluorescence 635 nm, higher = more signal.
Assay [6] deals with glycogen synthase kinase-3 (GSK3A per assay name; protocol says GSK3B). The experiment in a line: compounds binding glycogen synthase kinase-3 – biochemical, small-molecule microarray, 635 nm fluorescence, GSK3A, primary screen (AID 1103). Note: the record names both GSK3A and GSK3B. To be noted: fluorescence 635 nm, higher = more signal.
Assay [7] has as its target Epidermal growth factor receptor (Homo sapiens) (UniProt P00533). The experiment in a line: compounds binding epidermal growth factor receptor – biochemical, small-molecule microarray, 635 nm fluorescence, primary screen (AID 1104).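 Note: score merges 667 nm emission intensity with spot signal to noise over triplicate slides.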 To be noted: EGFR binding, higher = more signal.
Assay [8] concerns the target Follistatin-related protein 3 (Homo sapiens) (UniProt O95633). Kind of assay: compounds binding follistatin-related protein 3 – biochemical, small-molecule microarray, 635 nm fluorescence, primary screen (AID 1105).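 Note: score merges emission near 667 nm and signal to noise per printed spot across three slides.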 The following applies: FSTL3 binding, higher = more signal.
The target of assay [9] is Dickkopf-related protein 1 (Homo sapiens) (UniProt O94907). Kind of assay: small molecules binding DKK1 protein – biochemical, small-molecule microarray, 635 nm fluorescence scan, primary screen (AID 1106).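 Note: score merges emission near 667 nm with signal to noise over three replicate slides.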 To be noted: higher = more signal.
Sequence of Dickkopf-related protein 1 (Homo sapiens) (O94907 whole entry, looked up): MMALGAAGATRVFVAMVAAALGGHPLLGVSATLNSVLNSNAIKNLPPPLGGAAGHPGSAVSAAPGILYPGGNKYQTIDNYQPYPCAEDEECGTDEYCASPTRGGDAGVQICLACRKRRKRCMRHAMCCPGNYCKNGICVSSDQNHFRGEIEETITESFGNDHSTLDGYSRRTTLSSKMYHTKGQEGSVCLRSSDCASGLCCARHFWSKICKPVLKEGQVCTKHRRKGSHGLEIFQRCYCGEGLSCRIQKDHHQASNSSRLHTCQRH
Assay [10] has as its system Inhibin beta A chain (activin A). The experiment in a line: small molecules binding activin A – biochemical, small-molecule microarray, 635 nm fluorescence scan, primary screen (AID 1107).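 Note: mouse activin A protein probed at 4.33 µg/mL on printed slides; score merges bound-protein fluorescence near 667 nm with spot signal-to-noise.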 The following applies: INHBA, higher = more signal.

Sequence of Follistatin-related protein 3 (Homo sapiens) (O95633 whole entry, looked up): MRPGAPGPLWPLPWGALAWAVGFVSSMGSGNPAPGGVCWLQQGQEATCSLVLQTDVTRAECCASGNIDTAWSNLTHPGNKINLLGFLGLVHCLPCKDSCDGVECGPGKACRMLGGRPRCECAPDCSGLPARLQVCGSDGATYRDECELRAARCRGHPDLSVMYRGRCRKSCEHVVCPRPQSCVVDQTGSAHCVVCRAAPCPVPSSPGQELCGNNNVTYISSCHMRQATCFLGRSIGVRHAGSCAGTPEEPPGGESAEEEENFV
Sequence of Fibroblast growth factor 10 (Homo sapiens) (O15520 whole entry, looked up): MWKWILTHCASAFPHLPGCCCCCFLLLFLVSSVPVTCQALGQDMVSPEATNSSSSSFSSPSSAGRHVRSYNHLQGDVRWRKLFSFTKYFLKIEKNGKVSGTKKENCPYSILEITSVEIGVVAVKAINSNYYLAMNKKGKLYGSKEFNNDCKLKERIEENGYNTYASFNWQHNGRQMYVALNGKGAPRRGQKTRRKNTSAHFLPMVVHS
Sequence of Epidermal growth factor receptor (Homo sapiens) (P00533 whole entry, looked up): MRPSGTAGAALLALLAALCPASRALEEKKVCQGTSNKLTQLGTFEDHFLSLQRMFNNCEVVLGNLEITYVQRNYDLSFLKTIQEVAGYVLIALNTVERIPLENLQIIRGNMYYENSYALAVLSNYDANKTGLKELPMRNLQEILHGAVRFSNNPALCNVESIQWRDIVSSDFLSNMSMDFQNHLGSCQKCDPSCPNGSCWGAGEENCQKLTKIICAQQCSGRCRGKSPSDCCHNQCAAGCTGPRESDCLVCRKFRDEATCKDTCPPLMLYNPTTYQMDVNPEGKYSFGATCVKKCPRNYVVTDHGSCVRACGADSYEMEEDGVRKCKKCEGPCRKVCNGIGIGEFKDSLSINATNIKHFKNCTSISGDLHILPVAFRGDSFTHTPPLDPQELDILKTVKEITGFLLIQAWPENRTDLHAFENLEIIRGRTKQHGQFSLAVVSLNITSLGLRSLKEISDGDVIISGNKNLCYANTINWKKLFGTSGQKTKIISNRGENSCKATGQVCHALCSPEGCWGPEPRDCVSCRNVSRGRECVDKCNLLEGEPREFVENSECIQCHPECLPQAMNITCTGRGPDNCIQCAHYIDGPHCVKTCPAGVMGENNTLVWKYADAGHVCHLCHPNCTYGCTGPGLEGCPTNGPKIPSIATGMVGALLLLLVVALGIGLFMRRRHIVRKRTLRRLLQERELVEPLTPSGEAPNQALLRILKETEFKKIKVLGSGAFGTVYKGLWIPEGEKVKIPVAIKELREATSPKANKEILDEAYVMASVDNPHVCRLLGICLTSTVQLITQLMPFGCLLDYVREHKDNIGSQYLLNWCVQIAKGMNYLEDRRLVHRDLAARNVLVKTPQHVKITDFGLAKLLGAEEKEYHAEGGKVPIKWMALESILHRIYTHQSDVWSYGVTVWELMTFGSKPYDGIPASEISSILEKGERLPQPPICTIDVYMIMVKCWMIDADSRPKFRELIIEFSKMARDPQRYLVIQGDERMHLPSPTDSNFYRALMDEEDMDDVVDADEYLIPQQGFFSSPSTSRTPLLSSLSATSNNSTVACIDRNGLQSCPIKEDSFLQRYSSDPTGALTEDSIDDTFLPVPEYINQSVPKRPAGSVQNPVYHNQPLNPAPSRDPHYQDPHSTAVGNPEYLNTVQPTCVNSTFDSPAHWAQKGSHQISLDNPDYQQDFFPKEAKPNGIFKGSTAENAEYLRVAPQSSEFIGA

With `COCCOC(=O)N1C(=O)[C@@]2(c3cc(C#CC4(O)CCCCCC4)ccc31)[C@H](c1ccccc1OCCO)N1[C@H](c3ccccc3)[C@H](c3ccccc3)OC(=O)[C@H]1[C@@H]2C(=O)N1CCc2cc(OC)c(OC)cc2C1`, the composite z-score came out at 1.09 in [1]; 0.0591 in assay [2]; 0.179 in assay [3]; 0.99 in assay [5]; 0.929 in [6]; 0.345 in [7]. The composite z-score in assay [8] is 0.528; in [9], 0.0815; in [10] it was -0.0614. The z-score in assay [4] was 0.202 (inactive).
Consider `COCCCNC(=O)[C@@]1(Cc2ccccc2CN=[N+]=[N-])N=C(c2ccc(OCCCO)cc2)O[C@H]1c1ccccc1CN=[N+]=[N-]`, for which the composite z-score is 1.25 in assay [1]; 0.616 in assay [2]; 1.09 in assay [3]; 1.43 in [5]; 0.186 in assay [6]; -0.334 in assay [7]. The composite z-score in assay [8] is 0.299; in [9], -0.629; in assay [10], 0.849. Moreover, the z-score in assay [4] was -1.51 (inactive).
Consider `COc1cc(CO)cc(I)c1O[C@H]1C=C(C(=O)NCCO)C[C@@H](N(C(=O)c2cc3ccccc3oc2=O)C2CCCCCC2)[C@@H]1O`, for which the composite z-score in [1] is 1.09; in assay [2] it was -0.28; in [3] it was -0.302; in assay [5] it was 0.968; in assay [6], -0.314; in assay [7] it was 0.338. Moreover, the composite z-score in assay [8] is 0.348; in assay [9], 0.306; in assay [10], -0.0101. The z-score in assay [4] is -1.33 (inactive).
On to `CO[C@H]1O[C@H](CO)[C@@H](OC(=O)Nc2ccc(Br)cc2)[C@@H]2OC(=O)[C@H](Cc3cccc(Br)c3)C/C=C/C[C@@H](Cc3cccc(Br)c3)C(=O)O[C@@H]12`, for which the composite z-score in [1] is 0.272; in [2], -0.157; in assay [3] it was 0.179; in assay [5], 0.383; in assay [6], -1.05; in assay [7], -0.461. Moreover, the composite z-score in assay [8] was 0.285; in assay [9], -0.0367; in [10] it was 0.0396. The z-score in [4] is -0.838 (inactive).
Consider `O=C1OCC=C[C@H]2OC34C=CCN(CCN5CCOCC5)C(=O)[C@H]3N(CCO)C(=O)[C@@H]4[C@@H]12` (stereo not given in full), for which the composite z-score was 1.47 in assay [1]; -0.0283 in [2]; -0.224 in assay [3]; -0.787 in assay [5]; 0.0559 in [6]; -0.14 in assay [7]. Also, the values for the composite z-score in assay [8], in assay [9] and in assay [10] were 0.241, -0.0563 and 0.0758, respectively. In addition, the z-score in [4] is 0.308 (inactive).
Regarding `COCC(=C=CC[C@H](O)c1ccccc1OCCO)CCO`, the composite z-score in assay [1] was 1.52; in assay [2], 0.0439; in assay [3] it was -0.423; in assay [5], 0.919; in [6], 0.485; in assay [7] it was -0.865. Besides, the composite z-score in assay [8] was 0.612; in [9], 0.274; in [10], 0.564. The z-score in assay [4] is 0.338 (inactive).
Take `O=C(CS)NCCCCCNC(=O)[C@H]1C[C@H]2C(=O)NCC(=O)N2[C@H]1c1cccc(OCCO)c1`: the composite z-score in [1] was 1.59; in [2], -0.248; in assay [3], 0.504; in assay [5], -0.0137; in assay [6], -1.11; in [7], -0.538. Besides, the composite z-score in assay [8] is 0.101; in assay [9], 0.129; in assay [10], -0.462. In assay [4], the z-score was -0.957 (inactive).
Turning to `O[C@@H](Cc1ccccc1)[C@@H](/C=C/C1CC1)NCc1cccc(Cl)c1`, the composite z-score in assay [1] was 1.2; in [2], 0.081; in assay [3], 1.31; in [5], -1.46; in assay [6], -0.638; in assay [7] it was -1.14. Also, the composite z-score is -0.78 in assay [8], -1.61 in assay [9] and 0.157 in [10]. Also, the z-score in assay [4] is -0.944 (inactive).
Regarding `COc1ccc([Si](C)(C)[C@H]2[C@H](CC(=O)N3CCC[C@H]3CO)O[C@@]3(C(=O)N(Cc4cccc(N5CCOC5=O)c4)c4ccccc43)[C@@H]2C)cc1`, the composite z-score in assay [1] was 0.927; in assay [2] it was -0.195; in [3] it was -0.425; in assay [5], 0.578; in [6] it was 0.712; in assay [7], 0.909. The composite z-score in [8] is 1.3; in [9], 0.437; in [10], 1.11. For the same compound, the z-score in [4] is -0.298 (inactive).
With `CCOC(=O)C1=CC[C@@H](c2ccccc2)N(S(=O)(=O)c2ccc(C)cc2)[C@H]1c1ccc(CC)cc1`, the composite z-score in assay [1] came out at 0.375; in [2], 0.961; in assay [3] it was 0.538; in assay [5], 0.393; in [6], 1.17; in assay [7], 0.221. The figures for the composite z-score in assay [8], in assay [9] and in assay [10] were 0.395, -0.112 and 0.965, respectively. Further, the z-score in [4] was 0.425 (inactive).
In the case of `COC(=O)[C@@]1(Cc2ccc(OC)cc2)[C@H]2c3cc(C(=O)N4CCCC4)n(CCSCCO)c3C[C@H]2CN1C(=O)c1ccccc1`, the composite z-score in assay [1] turned out to be 0.45; in assay [2], 0.852; in [3] it was 1.21; in [5], 0.556; in assay [6], 0.541; in assay [7], 0.0009. The results for the composite z-score in assay [8], in assay [9] and in [10] were -0.17, -0.984 and 0.435, respectively. Besides, the z-score in assay [4] was -0.657 (inactive).
As to `COc1ccc([Si](C)(C)[C@@H]2[C@@H](CCn3cc([C@H](O)c4ccccc4)nn3)O[C@]3(C(=O)N(Cc4cccc(N5CCC5=O)c4)c4ccccc43)[C@H]2C)cc1`, the composite z-score was 0.647 in assay [1]; -0.386 in assay [2]; -0.0143 in assay [3]; 0.483 in assay [5]; -0.502 in assay [6]; 0.0403 in assay [7]. In addition, the composite z-score in [8] is -0.304; in assay [9], 0.589; in [10], 0.521. In addition, the z-score in [4] is 1.41 (inactive).
For the compound `O=C(NC1CC1)[C@@H]1c2ccccc2C(=O)N(C2Cc3ccccc3C2)[C@H]1c1ccc(CO)cc1`, the composite z-score was 0.188 in assay [1]; -0.053 in [2]; 0.438 in assay [3]; 0.467 in assay [5]; 1.3 in [6]; 0.473 in assay [7]. The composite z-score in assay [8] was found to be 0.53; in [9], 0.951; in [10], 0.338. The z-score in assay [4] is 0.199 (inactive).

Source of the values: PubChem BioAssay.
